Experimental data: the supplement of paper PMC11732987, “Enantioselective OTUD7B fragment discovery through chemoproteomics screening and high-throughput optimisation” (Communications Chemistry, 2025)

Key:
Test in all cases: log2 ratio of Biotin-Ahx-Ub-VS probe labelling (fragment/DMSO); higher = less target engagement (more negative = stronger competition), active = hit call of the paper (q ≤ 0.05, log2 ratio ≤ -1)
Conditions in all cases: compound concentration: 200 uM; treatment time: 3 h
USP34 = USP34 (UniProt Q70CQ2)
Outline: (§1)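 Each value is an average log2 ratio of fragment to vehicle, tested by unpaired t-test. The underlying Spectronaut label-free quantities were global-median-normalised, and only proteins with ≥2 unique peptides were included. Triplicate HEK293T lysate samples (495 µg) were exposed to fragment at 200 µM or vehicle for 3 h, then to Biotin-Ahx-Ub-VS at 0.5 µM final for 1 h, before NeutrAvidin enrichment of labelled DUBs, LysC and trypsin digestion, and diaPASEF LC-MS/MS.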

USP36 = molecular target: T1, USP36 (UniProt Q9P275)
T1 sequence (whole entry): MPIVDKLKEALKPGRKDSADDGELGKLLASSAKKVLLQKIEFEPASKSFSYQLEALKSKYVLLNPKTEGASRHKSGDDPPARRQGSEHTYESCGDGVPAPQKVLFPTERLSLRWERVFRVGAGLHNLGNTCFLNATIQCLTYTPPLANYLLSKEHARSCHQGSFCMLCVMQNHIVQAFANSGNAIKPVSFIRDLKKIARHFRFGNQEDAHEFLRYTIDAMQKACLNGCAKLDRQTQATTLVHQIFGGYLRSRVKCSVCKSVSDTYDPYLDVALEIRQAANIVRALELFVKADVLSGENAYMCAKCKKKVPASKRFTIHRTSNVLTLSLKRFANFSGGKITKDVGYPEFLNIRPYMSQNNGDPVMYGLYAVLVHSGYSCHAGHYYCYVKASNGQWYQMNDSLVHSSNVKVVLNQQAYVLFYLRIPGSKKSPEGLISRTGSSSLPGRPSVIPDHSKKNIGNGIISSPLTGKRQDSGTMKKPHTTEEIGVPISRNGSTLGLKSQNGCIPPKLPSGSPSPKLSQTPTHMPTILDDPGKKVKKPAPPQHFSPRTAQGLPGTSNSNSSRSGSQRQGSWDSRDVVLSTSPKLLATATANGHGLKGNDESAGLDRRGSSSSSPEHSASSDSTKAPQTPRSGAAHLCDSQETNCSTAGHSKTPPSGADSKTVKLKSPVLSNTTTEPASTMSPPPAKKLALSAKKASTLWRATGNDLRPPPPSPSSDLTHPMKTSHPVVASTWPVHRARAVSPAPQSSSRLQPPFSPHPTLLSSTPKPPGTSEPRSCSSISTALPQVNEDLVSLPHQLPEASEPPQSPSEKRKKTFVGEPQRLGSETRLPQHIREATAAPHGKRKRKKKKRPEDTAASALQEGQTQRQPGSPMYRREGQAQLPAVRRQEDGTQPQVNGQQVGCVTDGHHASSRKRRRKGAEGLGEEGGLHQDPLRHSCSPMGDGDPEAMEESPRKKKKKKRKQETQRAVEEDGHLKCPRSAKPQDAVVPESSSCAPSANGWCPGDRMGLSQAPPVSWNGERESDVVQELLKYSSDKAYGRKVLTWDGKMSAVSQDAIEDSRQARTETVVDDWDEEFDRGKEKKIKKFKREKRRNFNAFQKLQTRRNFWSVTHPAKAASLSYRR
Outline: as §1

USP38 = molecular target: T2, USP38 (UniProt Q8NB14)
T2 sequence (whole entry): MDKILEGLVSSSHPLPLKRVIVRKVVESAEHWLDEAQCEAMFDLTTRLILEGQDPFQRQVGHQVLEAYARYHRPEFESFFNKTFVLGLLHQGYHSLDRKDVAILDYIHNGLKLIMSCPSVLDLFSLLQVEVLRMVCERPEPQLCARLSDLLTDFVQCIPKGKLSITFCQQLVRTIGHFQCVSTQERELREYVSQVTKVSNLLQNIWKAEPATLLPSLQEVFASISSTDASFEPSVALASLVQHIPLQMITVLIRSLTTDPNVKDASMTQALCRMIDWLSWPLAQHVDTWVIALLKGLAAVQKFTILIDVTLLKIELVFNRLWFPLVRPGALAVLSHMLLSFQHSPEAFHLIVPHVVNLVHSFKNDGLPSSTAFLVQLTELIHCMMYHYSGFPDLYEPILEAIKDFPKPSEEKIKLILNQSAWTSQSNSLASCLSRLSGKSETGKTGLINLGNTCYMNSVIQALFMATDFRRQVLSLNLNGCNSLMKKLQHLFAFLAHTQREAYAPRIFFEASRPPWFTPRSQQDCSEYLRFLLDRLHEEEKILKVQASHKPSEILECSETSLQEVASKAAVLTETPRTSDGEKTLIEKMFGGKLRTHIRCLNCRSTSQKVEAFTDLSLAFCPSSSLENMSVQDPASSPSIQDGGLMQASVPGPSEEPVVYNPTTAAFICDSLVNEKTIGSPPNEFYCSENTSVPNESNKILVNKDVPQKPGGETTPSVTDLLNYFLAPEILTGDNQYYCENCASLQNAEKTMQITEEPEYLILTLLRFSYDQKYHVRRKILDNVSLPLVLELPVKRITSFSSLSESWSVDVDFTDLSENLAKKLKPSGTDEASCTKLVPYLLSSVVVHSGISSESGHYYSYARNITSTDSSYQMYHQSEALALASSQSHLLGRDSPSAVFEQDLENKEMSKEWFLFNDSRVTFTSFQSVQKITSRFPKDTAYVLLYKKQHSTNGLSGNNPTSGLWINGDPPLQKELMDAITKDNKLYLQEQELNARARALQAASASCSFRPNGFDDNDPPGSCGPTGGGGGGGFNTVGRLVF
Outline: as §1

USP39 = molecular target: T3, USP39 (UniProt Q53GS9)
T3 sequence (whole entry): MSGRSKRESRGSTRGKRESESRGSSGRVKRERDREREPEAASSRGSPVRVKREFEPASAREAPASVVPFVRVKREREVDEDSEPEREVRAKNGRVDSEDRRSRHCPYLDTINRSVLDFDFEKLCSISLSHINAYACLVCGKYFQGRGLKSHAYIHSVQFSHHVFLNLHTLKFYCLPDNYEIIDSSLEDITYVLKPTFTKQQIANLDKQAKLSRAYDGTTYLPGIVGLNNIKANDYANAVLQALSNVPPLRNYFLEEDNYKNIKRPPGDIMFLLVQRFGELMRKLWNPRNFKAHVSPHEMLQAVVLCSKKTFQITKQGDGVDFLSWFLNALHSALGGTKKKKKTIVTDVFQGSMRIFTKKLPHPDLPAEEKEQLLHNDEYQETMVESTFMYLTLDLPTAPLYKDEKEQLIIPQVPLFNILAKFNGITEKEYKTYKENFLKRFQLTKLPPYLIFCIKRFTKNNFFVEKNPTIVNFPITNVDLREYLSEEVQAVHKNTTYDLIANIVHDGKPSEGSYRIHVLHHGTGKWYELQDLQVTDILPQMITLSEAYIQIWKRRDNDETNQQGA
Outline: as §1

USP4 = molecular target: T4, USP4 (UniProt Q13107)
T4 sequence (whole entry): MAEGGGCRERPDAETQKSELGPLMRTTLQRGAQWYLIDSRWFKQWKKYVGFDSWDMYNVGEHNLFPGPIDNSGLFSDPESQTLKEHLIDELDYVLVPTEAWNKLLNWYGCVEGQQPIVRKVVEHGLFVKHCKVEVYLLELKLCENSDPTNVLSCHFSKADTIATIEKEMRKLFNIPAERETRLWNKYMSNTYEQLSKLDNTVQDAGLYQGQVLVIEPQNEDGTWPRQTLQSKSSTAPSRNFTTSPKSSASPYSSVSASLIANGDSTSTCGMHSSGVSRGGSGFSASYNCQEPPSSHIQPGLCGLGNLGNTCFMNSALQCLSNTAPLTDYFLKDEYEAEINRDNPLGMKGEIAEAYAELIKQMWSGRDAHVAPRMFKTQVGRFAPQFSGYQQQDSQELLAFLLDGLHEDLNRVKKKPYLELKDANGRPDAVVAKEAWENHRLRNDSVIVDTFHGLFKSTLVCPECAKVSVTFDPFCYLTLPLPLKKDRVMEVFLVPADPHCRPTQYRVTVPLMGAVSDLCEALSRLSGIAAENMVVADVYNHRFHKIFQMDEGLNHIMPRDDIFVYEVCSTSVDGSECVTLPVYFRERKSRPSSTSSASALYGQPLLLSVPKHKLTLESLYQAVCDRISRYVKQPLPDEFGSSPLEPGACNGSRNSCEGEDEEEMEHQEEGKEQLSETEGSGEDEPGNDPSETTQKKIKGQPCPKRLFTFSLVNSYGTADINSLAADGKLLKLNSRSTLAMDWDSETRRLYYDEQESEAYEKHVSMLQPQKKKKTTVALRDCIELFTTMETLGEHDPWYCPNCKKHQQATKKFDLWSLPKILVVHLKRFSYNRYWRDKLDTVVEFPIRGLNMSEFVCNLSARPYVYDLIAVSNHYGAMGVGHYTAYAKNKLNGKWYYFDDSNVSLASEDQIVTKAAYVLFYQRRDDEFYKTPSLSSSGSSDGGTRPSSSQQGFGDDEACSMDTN
Outline: as §1

Measured: log2 ratio of Biotin-Ahx-Ub-VS probe labelling

Sequence of USP34 (Q70CQ2 whole entry, the tested form may be a part): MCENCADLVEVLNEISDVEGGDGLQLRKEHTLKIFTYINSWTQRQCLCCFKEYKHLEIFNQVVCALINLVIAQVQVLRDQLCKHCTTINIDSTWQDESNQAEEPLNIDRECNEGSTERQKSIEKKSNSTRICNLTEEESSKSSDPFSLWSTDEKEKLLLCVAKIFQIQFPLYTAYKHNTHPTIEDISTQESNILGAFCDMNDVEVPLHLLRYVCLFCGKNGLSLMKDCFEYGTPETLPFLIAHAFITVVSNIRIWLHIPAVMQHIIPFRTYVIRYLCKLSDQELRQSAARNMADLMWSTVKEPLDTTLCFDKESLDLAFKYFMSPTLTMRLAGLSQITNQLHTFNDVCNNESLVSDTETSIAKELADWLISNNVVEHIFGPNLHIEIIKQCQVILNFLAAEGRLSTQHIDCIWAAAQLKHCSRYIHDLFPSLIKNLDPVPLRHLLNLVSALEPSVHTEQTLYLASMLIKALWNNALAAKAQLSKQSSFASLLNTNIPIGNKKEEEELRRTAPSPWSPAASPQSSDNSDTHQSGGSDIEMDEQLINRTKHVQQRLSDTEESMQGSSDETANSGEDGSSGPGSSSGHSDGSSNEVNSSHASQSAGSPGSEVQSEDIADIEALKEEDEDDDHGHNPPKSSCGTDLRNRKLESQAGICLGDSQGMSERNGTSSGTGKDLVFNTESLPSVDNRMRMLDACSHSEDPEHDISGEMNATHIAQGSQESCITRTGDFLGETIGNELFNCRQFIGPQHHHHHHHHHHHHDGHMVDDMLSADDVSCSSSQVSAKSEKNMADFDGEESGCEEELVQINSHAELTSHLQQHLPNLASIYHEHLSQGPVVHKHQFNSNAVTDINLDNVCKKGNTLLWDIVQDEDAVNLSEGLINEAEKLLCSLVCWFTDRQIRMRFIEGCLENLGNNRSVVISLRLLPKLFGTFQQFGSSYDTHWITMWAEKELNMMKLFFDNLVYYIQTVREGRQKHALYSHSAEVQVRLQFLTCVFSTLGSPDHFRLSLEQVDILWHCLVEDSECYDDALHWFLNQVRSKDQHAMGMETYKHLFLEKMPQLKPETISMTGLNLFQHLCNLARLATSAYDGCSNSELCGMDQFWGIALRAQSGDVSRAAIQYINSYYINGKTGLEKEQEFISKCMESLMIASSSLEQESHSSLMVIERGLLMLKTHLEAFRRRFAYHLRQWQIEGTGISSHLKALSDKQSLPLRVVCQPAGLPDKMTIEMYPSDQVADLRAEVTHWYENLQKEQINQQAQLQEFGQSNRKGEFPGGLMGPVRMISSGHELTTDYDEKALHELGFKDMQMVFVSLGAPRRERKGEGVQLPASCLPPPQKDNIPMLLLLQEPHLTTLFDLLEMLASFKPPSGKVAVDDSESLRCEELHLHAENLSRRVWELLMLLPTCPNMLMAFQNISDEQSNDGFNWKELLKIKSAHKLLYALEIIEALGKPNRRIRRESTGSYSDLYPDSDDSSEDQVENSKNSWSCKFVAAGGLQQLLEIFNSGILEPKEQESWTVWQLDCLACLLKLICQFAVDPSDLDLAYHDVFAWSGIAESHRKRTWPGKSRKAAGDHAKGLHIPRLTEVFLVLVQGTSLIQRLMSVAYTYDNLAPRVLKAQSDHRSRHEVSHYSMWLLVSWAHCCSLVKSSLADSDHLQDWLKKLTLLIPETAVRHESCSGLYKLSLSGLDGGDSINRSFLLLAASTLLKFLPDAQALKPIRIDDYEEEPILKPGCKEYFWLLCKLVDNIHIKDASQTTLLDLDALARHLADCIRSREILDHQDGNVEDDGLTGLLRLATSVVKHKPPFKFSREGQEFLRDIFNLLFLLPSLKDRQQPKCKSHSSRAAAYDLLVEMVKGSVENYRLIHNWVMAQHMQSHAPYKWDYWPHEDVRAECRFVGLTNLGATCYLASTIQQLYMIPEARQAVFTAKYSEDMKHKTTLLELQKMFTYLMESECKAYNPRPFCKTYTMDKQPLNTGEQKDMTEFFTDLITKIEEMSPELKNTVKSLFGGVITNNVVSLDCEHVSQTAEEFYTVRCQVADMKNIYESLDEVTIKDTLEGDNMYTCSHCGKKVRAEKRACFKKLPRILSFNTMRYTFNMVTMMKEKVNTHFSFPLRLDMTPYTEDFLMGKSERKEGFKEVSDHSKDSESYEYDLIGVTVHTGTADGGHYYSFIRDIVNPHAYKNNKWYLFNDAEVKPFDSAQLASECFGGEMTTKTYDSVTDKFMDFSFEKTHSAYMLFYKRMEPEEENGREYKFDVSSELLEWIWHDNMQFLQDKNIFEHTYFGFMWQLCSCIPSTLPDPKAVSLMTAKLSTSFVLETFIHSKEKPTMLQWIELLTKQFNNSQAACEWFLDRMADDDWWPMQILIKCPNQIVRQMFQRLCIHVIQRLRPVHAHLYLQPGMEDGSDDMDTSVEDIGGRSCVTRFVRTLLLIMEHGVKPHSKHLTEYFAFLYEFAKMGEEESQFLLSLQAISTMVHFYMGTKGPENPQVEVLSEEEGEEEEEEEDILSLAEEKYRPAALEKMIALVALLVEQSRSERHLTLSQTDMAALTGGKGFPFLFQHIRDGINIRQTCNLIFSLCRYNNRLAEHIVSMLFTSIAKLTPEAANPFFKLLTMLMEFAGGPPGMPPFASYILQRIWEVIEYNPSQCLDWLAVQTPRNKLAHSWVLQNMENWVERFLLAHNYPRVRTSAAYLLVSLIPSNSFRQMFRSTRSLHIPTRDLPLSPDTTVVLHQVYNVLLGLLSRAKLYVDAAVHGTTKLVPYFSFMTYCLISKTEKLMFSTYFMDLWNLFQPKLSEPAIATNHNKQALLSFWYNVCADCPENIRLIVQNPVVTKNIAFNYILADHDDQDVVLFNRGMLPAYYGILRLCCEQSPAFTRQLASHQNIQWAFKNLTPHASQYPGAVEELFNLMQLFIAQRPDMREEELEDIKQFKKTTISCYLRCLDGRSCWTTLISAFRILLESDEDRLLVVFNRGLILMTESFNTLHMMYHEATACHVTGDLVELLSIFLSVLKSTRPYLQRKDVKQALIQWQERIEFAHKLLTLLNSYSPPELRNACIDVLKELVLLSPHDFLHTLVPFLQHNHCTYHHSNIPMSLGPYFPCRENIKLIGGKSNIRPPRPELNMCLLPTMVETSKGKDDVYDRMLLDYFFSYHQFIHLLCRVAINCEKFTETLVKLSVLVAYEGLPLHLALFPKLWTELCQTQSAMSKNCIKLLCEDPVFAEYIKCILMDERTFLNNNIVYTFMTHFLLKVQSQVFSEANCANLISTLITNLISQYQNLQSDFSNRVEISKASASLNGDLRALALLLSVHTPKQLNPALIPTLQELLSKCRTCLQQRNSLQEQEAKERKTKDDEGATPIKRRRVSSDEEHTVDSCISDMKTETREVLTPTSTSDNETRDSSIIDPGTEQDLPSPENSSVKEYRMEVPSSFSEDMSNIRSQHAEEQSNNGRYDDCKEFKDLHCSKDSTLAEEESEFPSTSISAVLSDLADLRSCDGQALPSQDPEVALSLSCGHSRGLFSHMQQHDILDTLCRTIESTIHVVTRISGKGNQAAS

C/C(=C\CNC(=O)CCl)c1cnn(C)c1.Cl
inactive: USP34 -0.267 | USP36 -0.266 | USP38 -0.227 | USP39 0.0033 | USP4 -0.395
